Only some compounds are listed: those with a hit (about 4.1% of all), similar ones and a draw of the others.
DAX1 inh-1 – DAX1 (NR0B1) inhibitors, primary screen, cell-based, HEK293, Gal4-DAX1, luciferase luminescence. 0.99% of 340,000 active. HEK293 Gal4-DAX1 luciferase reporter. AID 504766, 2011. inhibition, % at 6.75 µM. Nuclear receptor subfamily 0 group B member 1 (Homo sapiens), P51843;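 active means inhibition above the mean over all tested compounds plus 3 SD, cut at about 4.2% in these data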;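 further: 0% = DAX1-transfected cells with DMSO and 100% = empty-vector control cells with DMSO; inhibition shows as a rise in luminescence from relieved DAX1 repression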
Target sequence (P51843 207-470 limits assumed): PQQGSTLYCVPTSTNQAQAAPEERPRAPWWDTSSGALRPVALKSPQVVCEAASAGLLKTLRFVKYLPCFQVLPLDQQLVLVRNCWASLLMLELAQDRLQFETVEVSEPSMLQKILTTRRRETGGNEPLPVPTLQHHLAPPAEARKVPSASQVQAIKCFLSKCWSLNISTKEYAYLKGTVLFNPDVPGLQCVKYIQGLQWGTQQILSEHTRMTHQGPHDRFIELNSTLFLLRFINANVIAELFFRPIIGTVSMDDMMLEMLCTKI
hgDAF12 agonist – H. glycines DAF-12 receptor agonists, primary screen, cell-based, luminescence, HEK293, GAL4 fusion, UAS-luciferase; Nuclear hormone receptor DAF-12 (Heterodera glycines), GAL4 fusion; HEK293 GAL4-hgDAF12 UAS-luciferase reporter, agonist luminescence; normalized to butyrate control; activation, % at 6.8 µM; 1.8% of 370,000 active; AID 687014, 2013;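 active means activation above a cutoff set at the mean of all screened compounds plus 3 SD, cut at about 10% in these data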;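 further: 0% = DMSO wells and 100% = sodium butyrate wells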
ssDAF-12 act – S. stercoralis DAF-12 nuclear receptor activators, primary screen, cell-based, luminescence, HEK293, GRIP1 co-expression, lit1-tk-luc; HEK293 ssDAF-12/GRIP1 lit1-tk-luc reporter; % of 3 µM dafachronic acid response; activation, % at 6.8 µM; 1% of 370,000 active;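 active means activation above the mean over all tested compounds plus 3 SD, cut at about 0.9% in these data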;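 further: 0% = DMSO-only wells and 100% = 3 µM delta7-dafachronic acid wells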
hcDAF-12 act – H. contortus DAF-12 nuclear receptor activators, primary screen, cell-based, luminescence, HEK293, lit1-tk-luc reporter; activation, % at 6.8 µM; HEK293 hcDAF-12 lit1-tk-luc reporter; 0% DMSO, 100% Δ7-dafachronic acid; 1.4% of 370,000 active;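 active means activation above the mean of all tested compounds plus 3 SD, cut at about 5.5% in these data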;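 further: 100% = response to 3 µM Δ7-dafachronic acid high control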
DAX1 inh-2 – DAX1 (NR0B1) inhibitors on StAR promoter, primary screen, cell-based, luminescence, SF-1 (NR5A1), full-length DAX-1 | HEK293T StAR-luciferase reporter, SF-1/DAX-1 repression relief | inhibition, % at 6.8 µM | 1.1% of 370,000 active | AID 652010, 2013;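 active means inhibition above the mean over all tested compounds plus 3 SD, cut at about 3.6% in these data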;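 further: 0% = DAX-1 cells with DMSO and 100% = cells lacking DAX-1 with DMSO; higher inhibition means more luminescence from relief of DAX-1 repression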
hgDAF12 ag – H. glycines DAF-12 receptor agonists, confirmation, cell-based, luminescence, HEK293, GAL4-LBD fusion | shares compounds with hgDAF12 agonist | HEK293 GAL4-hgDAF12 luciferase reporter, agonist mode; percent of butyrate response | activation, % at 6.8 µM | 80% of 3,300 active | AID 743050, 2013;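 active means mean activation over triplicate wells above the hit cutoff derived from the earlier primary screen, cut at about 11% in these data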;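 further: 0% = DMSO low control and 100% = 2 mM sodium butyrate high control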
LXR ag 2 – LXR agonists, Gal4 luciferase reporter, confirmation, counter-screen for hgDAF-12 agonist project, cell-based, luminescence, HEK293, H. glycines campaign; shares compounds with hgDAF12 agonist; 24 h; activation, % at 6.8 µM; 3,300 tested, under 10 active;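 active means mean activation of the triplicate above a set limit carried over from the primary screen, none filed active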
* marks the source's active call; other numbers are inactive results; . = not tested or not shown.

SMILES	DAX1 inh-1	hgDAF12 agonist	ssDAF-12 act	hcDAF-12 act	DAX1 inh-2	hgDAF12 ag	LXR ag 2
Fc1ccc(-c2nnc(-c3ccc(F)cc3)o2)cc1	1.6	0.3	-0.8	2.5	0.2	.	.
COCCCNC(=O)c1ccc(NS(C)(=O)=O)cc1	1.5	-2.5	-0.6	1.6	0.8	.	.
CN=c1scc(-c2ccccc2F)n1/N=C(\C)c1cccnc1	1.9	15.4*	0.4	4.2	2.7	12.1*	0.8
NS(=O)(=O)c1ccc(C(=O)Nc2ccc(-c3nc4cccnc4s3)cc2)cc1	2.4	14.0*	-0.6	4.7	2.5	14.4*	0.7
COc1cc(C(=O)N/N=c2/sc3ccccc3n2C)cc(OC)c1OC	-0.3	-1.4	-1.7	-1.5	0.4	.	.
CN(C)/C=N/c1nc(-c2ccc3ccccc3c2)cs1	5.0*	17.9*	0.3	4.3	2.4	12.2*	0.6
C=CCNC(=O)NC[C@@]1(C(=O)OC)CC(=O)N(C)[C@@H]1c1ccccc1	.	-1.1	-1.0	-0.6	0.5	.	.
O=C(O)CCC(=O)Nc1ccccc1C(=O)NCCc1ccccc1	0.7	19.2*	0.8	5.9*	2.5	6.8	0.3
COc1ccc(S[C@]2(C(=O)N(C)C)CC(=O)N(C(=O)Nc3ccc(C)c(Cl)c3)[C@@H]2c2ccc(OC)cc2)cc1	.	0.6	-0.2	-1.9	-1.5	.	.
CCOc1ccc(-c2cc(C(=O)NN=C3CCN(C)CC3)[nH]n2)cc1	0.1	13.3*	1.1*	6.0*	3.2	3.1	0.0
COC(=O)[C@H](C(C)C)N1Cc2nnn(Cc3ccccc3)c2-c2ccccc2S1(=O)=O	.	0.5	-1.2	-3.2	-1.0	.	.
CCOC(=O)C1(Cc2ccccc2)CCN(Cc2ccnc3ccccc23)CC1	.	-4.8	-2.2	-4.5	-3.5	.	.
S=C(NCCc1ccc(Cl)cc1)NC1CC1	1.4	15.7*	-0.5	-0.8	-0.2	2.1	0.0
COc1ccc(/C=N/NC(=O)c2ccc[nH]2)cc1	3.8	13.4*	0.4	4.6	3.0	14.9*	0.5
COc1ccc(NC(=O)CSc2nc(N)c3cc4c(nc3n2)CCCC4)cc1	-0.6	17.6*	-1.4	-0.6	-0.6	5.1	0.3
Cn1cc(C2N3CC4(C)CN2CC(C)(C3)C4=O)c2ccccc21 (centres undefined)	1.9	16.0*	-1.4	-1.3	-0.9	0.6	0.0
NNC(=O)CSc1nc(-c2ccccc2)cn1-c1ccccc1	-1.8	-6.9	-1.7	-2.2	-0.4	.	.
C=C(C)C1CC=C(C)/C(=N/NC(=O)c2cccs2)C1 (centres undefined)	4.2	5.7	0.1	-1.3	0.4	.	.
O=C(CCCN1CCOCC1)c1ccc2c(c1)OCCO2	1.2	17.4*	0.0	3.4	3.4	13.9*	0.5
O=C(COc1cc(F)ccc1[N+](=O)[O-])NCCN1C(=O)CSC1=O	-0.9	23.2*	-0.7	-1.8	-0.3	-1.3	0.0
COC(=O)[C@]12CCCCC=C1N(Cc1ccc(OC)cc1)C(=O)[C@@H]2CC(=O)N1CCSCC1	.	1.8	-0.5	-1.4	-1.1	.	.
CCCC[C@H](C(=O)N(C)c1ccccc1)[C@@H](O)c1ccc2ccccc2c1	.	-3.0	-1.0	-2.4	-0.9	.	.
c1cnc(SCCOc2ccc3c(c2)CCC3)nc1	7.6*	15.2*	-0.1	3.8	3.7*	17.2*	0.8
Cc1ccc(C2=NN(C(=O)CCC(=O)O)C(c3ccc4c(c3)OCO4)C2)cc1 (centres undefined)	0.5	0.4	-1.4	1.3	0.1	.	.
Cc1ccc2c(N)c(C#N)sc2n1	0.4	3.1	-0.3	0.2	0.0	.	.
SMILES	DAX1 inh-1	hgDAF12 agonist	ssDAF-12 act	hcDAF-12 act	DAX1 inh-2	hgDAF12 ag	LXR ag 2
O=C(Nc1ccc2oc(=O)ccc2c1)c1cc2ccccc2o1	2.2	5.7	-0.5	4.0	-0.4	.	.
COc1ccccc1C(=O)N(Cc1ccccn1)CC1CCCO1 (centres undefined)	.	2.5	-1.2	-1.5	0.8	.	.
CN1C(=O)C[C@@](C#N)(C(=O)Nc2nc3ccc(F)cc3s2)[C@H]1c1ccccc1	.	-3.7	-1.3	-1.7	-0.7	.	.
O=C(OCC(=O)N1CCOCC1)c1ccccc1Cc1ccccc1	2.7	17.2*	0.8	6.3*	4.1*	18.4*	0.5
C/C(=N\NC(=O)c1ccc(C)cc1C)c1ccc(-n2ccnc2)cc1	0.1	13.6*	-1.1	3.4	0.8	0.2	0.0
O=C(NS(=O)(=O)c1ccccc1[N+](=O)[O-])[C@H]1O[C@@H](n2ccc(=O)[nH]c2=O)[C@H](O)[C@@H]1O	.	14.8*	-0.7	-1.3	0.2	3.8	0.1
Cc1ccc(CNC(=O)CCn2c(=O)oc3ccccc32)cc1	-0.3	13.3*	-0.4	0.2	-0.6	0.6	0.0
Cc1ccc2nc(-c3ccc(NC(=O)CSc4nccc(=O)[nH]4)cc3)sc2c1	1.7	13.9*	0.5	5.2	2.2	12.2*	0.7
CCCC[C@H](C(=O)N(CC)c1ccccc1)[C@@H](O)c1ccc(C(C)=O)cc1	.	-2.0	-1.0	1.3	-1.6	.	.
C[C@H]1COc2c3ccccc3nn21	.	-0.1	-0.8	1.7	1.7	.	.
O=C(NCc1ccccc1)C1COc2ccccc2O1 (centres undefined)	-1.1	1.2	-0.6	3.5	1.2	.	.
O=C(N/N=C/c1c[nH]c2ccccc12)C1CC1(c1ccccc1)c1ccccc1 (centres undefined)	0.3	2.9	-0.9	2.1	0.2	.	.
O=C(Nc1cccc2nsnc12)c1cccs1	2.6	10.0	-0.6	1.1	0.0	.	.
O=C(N/N=C\c1c(O)ccc2ccccc12)c1ccc(O)cc1	1.9	-9.3	-0.5	-3.9	-2.7	.	.
O=C(c1ccc(-c2cccc(Cl)c2Cl)o1)N1CCOCC1	2.0	17.1*	0.0	3.7	4.0*	15.5*	0.6
